Assay results published in PubChem BioAssay (Tox21).
Records with an inconclusive call do not appear. Calls of active or inactive are those of the source. Unless noted, calls follow the shape of the dose curve; as a rule, active = well fitted curve in the direction sought with a large enough effect in the repeat runs; inconclusive = weak or mixed curves; inactive = no such curve, though single readings can be large; an effect the other way counts as inactive or inconclusive.

Key:
[1] = A CellTox Green Cytotoxicity Assay to monitor cytotoxicity in HepG2 cells - 0 hour (AID 1224882); also: nearly all actives have a fitted effect of over 35% in size
Summary of the method: (§1)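 Fluorescent DNA-binding dye, 600 HepG2 cells/well, 5 h preincubation then compound in DMSO; same plates read at 0–40 h, 37 C.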

[2] = A CellTox Green Cytotoxicity Assay to monitor cytotoxicity in HepG2 cells - 32 hour (AID 1224883); also: nearly all actives have a fitted effect of over 50% in size; also: potency is read from the fitted curve at half-maximal effect
Summary of the method: as §1

[3] = A CellTox Green Cytotoxicity Assay to monitor cytotoxicity in HEK293 cells - 8 hour (AID 1224884); also: nearly all actives have a fitted effect of over 35% in size
Summary of the method: (§2)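 Homogeneous no-lysis format: HEK293 cell suspension mixed with CellTox Green reagent, seeded, incubated 5 h at 37 C/5% CO2, then dosed by pintool with compound in DMSO.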

[4] = qHTS RealTime-Glo MT Cell Viability Assay in HEK293 cells - 24 hour (AID 1224886); also: nearly all actives have a fitted effect of over 50% in size; also: potency is read from the fitted curve at half-maximal effect; as to activity change, negative = cytotoxicity: top concentration of the series differs between compounds
Summary of the method: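 Viability tracked continuously by luminescence as live cells reduce a prosubstrate for NanoLuc; HEK293 cells preincubated 5 h, compound-treated at 37 C, and read at 0, 8, 16, 24, 32 and 40 h.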

[5] = qHTS RealTime-Glo MT Cell Viability Assay in HEK293 cells - 8 hour (AID 1224887); also: nearly all actives have a fitted effect of over 50% in size; also: potency is read from the fitted curve at half-maximal effect; as to activity change, negative = cytotoxicity: top concentration of the series differs between compounds
Summary of the method: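 Measured as luminescence from the same continuously cultured HEK293 wells at successive time points (0, 8, 16, 24, 32, 40 h) after compound addition. Reagent present from seeding; dosing at 5 h; incubation 37 C.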

[6] = A CellTox Green Cytotoxicity Assay to monitor cytotoxicity in HEK293 cells - 16 hour (AID 1224888); also: nearly all actives have a fitted effect of over 35% in size
Summary of the method: as §2

[7] = qHTS RealTime-Glo MT Cell Viability Assay in HepG2 cells - 0 hour (AID 1224889); also: nearly all actives have a fitted effect of over 50% in size
Summary of the method: (§3)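 Viability was tracked continuously by NanoLuc luminescence from prosubstrate reduced by living HepG2 cells, at successive time points over 40 h of compound exposure. Cells with reagent were preincubated 5 h at 37 °C before compound addition.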

[8] = A CellTox Green Cytotoxicity Assay to monitor cytotoxicity in HepG2 cells - 8 hour (AID 1224890); also: nearly all actives have a fitted effect of over 45% in size
Summary of the method: as §1

[9] = qHTS assay to identify small molecule antagonists of the estrogen receptor alpha (ER-alpha) signaling pathway using the BG1 cell line in the presence of 0.1 nM 17-beta-estradiol - cell viability counter screen (AID 1259241); also: nearly all actives have a fitted effect of over 40% in size; also: potency is read from the fitted curve at half-maximal effect
Summary of the method: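 VM7Luc4E2, 4,000 cells/well, phenol red-free medium + 10% charcoal-stripped FBS; 24 hr plating; cpd + 0.1 nM E2 final, 22 hr 37C/5% CO2; CellTiter-Fluor 30 min, fluorescence.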

[10] = biological target: Estrogen receptor (Homo sapiens) (UniProt P03372); test: qHTS assay to identify small molecule antagonists of the estrogen receptor alpha (ER-alpha) signaling pathway using the BG1 cell line in the presence of 0.1 nM 17-beta-estradiol (AID 1259244); also: nearly all actives have a fitted effect of over 50% in size; also: potency is read from the fitted curve at half-maximal effect
Sequence of Estrogen receptor (Homo sapiens) (P03372 whole entry, looked up): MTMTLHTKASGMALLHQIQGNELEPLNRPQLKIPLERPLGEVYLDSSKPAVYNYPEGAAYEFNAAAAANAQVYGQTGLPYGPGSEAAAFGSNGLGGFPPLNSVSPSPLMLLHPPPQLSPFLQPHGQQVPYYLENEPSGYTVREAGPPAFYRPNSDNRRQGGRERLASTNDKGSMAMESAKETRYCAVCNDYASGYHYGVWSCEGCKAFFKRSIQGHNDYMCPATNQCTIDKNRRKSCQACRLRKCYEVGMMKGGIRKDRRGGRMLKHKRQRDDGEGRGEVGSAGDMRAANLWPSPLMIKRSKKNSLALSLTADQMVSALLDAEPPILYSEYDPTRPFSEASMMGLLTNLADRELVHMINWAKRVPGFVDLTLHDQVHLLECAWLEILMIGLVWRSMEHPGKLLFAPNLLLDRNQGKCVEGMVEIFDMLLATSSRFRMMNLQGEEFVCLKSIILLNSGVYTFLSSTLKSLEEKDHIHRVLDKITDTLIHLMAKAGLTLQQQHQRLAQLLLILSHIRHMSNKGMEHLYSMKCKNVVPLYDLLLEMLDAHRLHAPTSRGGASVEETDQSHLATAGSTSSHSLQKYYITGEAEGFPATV
Summary of the method: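 Seeding of stripped-serum-adapted VM7Luc4E2 cells, 24 h attachment, compound transfer, then 0.1 nM final 17beta-estradiol; after 22 h incubation, ONE-Glo reagent and luminescence reading.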

[11] = qHTS assay to identify small molecule HDAC inhibitors (AID 1259364);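 also: wild-type HCT-116 cells with endogenous class I/II HDAC activity; top concentration of the series differs between compounds; nearly all actives have a fitted effect of over 45% in size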
Summary of the method: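 After a 2 hr compound incubation (37C, 5% CO2), HCT-116 cells seeded at 1,500/well the day before received HDAC-Glo reagent; signal read as luminescence after 30 min at room temperature.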

[12] = qHTS assay to identify small molecule HDAC inhibitors - cell viability counter screen (AID 1259365)
Summary of the method: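 Luminescence from CellTiter-Glo, developed 30min at room temperature, reports viability of wild-type HCT-116 cells treated 2hr with compounds at 37 C and 5% CO2 after overnight plating.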

[13] = qHTS assay to identify small molecule agonists of the sonic hedgehog signaling (Shh) pathway - cell viability counter screen (AID 1259366); also: nearly all actives have a fitted effect of over 50% in size; also: potency is read from the fitted curve at half-maximal effect
Summary of the method: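 Cytotoxicity counter screen run in the same wells as the Shh reporter assay. NIH/3T3 cells carrying a Gli1 response element–driven luciferase were treated with DMSO-dissolved compounds for 24hr, and live-cell protease activity was measured with CellTiter-Fluor.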

[14] = qHTS assay to identify small molecule antagonists of the sonic hedgehog signaling (Shh) pathway - cell viability counter screen (AID 1259367); also: nearly all actives have a fitted effect of over 55% in size; also: potency is read from the fitted curve at half-maximal effect
Summary of the method: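 Viability was read by CellTiter-Fluor fluorescence in the same wells, reagent added 23 hr into compound treatment and incubated 1 hr at 37C. The 3T3 Gli1-Luc reporter cells (2,000/well) received conditioned medium after compound and ran 24 hr.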

[15] = qHTS RealTime-Glo MT Cell Viability Assay in HepG2 cells - 16 hour (AID 1224885); also: nearly all actives have a fitted effect of over 50% in size
Summary of the method: as §3

[16] = qHTS assay to identify small molecule phospholipidosis (PLD) inducers (AID 1259344; active = well fitted curve in the direction sought with a large enough effect; an effect the other way counts as inactive or inconclusive)
Summary of the method: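 Phospholipid accumulation was scored by imaging: fixed, Hoechst-counterstained HepG2 cells stained with LipidTOX Red after 24 h compound exposure at 37 C. Read-outs were pit count and pit intensity per well or per cell, with amiodarone and DMSO controls.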

[17] = qHTS assay to identify small molecule agonists of the sonic hedgehog signaling (Shh) pathway (AID 1259368; calls by dose curve;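 also: NIH/3T3-derived 3T3Gli1-Luc cells carrying a stable Gli1-driven firefly luciferase reporter; series mostly up to about 92 µM; nearly all actives have a fitted effect of over 15% in size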)
Summary of the method: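 Stable NIH/3T3 Gli1-Luc reporter clone; 24 hr cpd exposure after a 4 hr settling period; luminescence endpoint.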

[18] = qHTS assay to identify small molecule antagonists of the sonic hedgehog signaling (Shh) pathway (AID 1259369; calls by dose curve; also: nearly all actives have a fitted effect of over 45% in size; also: potency is read from the fitted curve at half-maximal effect)
Summary of the method: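 Gli1 transcriptional reporter (firefly Luc) in NIH/3T3 background, conditioned-medium activated. 24hr exposure, luminescence endpoint.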

[19] = qHTS assay to identify small molecule antagonists of the androgen receptor (AR) signaling pathway using the MDA cell line in the presence of 0.5 nM R1881 - cell viability counter screen (AID 1259242); also: nearly all actives have a fitted effect of over 45% in size
Summary of the method: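 Human breast carcinoma MDA-kb2 cells, cultured without CO2, receive compounds alongside 0.5 nM (final) R1881 agonist. After 16 hr at 37C, viability is taken as live-cell protease signal.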

[20] = biological target: Androgen receptor (Homo sapiens) (UniProt P10275); test: qHTS assay to identify small molecule antagonists of the androgen receptor (AR) signaling pathway using the MDA cell line in the presence of 0.5 nM R1881 (AID 1259243); also: nearly all actives have a fitted effect of over 50% in size
Sequence of Androgen receptor (Homo sapiens) (P10275 whole entry, looked up): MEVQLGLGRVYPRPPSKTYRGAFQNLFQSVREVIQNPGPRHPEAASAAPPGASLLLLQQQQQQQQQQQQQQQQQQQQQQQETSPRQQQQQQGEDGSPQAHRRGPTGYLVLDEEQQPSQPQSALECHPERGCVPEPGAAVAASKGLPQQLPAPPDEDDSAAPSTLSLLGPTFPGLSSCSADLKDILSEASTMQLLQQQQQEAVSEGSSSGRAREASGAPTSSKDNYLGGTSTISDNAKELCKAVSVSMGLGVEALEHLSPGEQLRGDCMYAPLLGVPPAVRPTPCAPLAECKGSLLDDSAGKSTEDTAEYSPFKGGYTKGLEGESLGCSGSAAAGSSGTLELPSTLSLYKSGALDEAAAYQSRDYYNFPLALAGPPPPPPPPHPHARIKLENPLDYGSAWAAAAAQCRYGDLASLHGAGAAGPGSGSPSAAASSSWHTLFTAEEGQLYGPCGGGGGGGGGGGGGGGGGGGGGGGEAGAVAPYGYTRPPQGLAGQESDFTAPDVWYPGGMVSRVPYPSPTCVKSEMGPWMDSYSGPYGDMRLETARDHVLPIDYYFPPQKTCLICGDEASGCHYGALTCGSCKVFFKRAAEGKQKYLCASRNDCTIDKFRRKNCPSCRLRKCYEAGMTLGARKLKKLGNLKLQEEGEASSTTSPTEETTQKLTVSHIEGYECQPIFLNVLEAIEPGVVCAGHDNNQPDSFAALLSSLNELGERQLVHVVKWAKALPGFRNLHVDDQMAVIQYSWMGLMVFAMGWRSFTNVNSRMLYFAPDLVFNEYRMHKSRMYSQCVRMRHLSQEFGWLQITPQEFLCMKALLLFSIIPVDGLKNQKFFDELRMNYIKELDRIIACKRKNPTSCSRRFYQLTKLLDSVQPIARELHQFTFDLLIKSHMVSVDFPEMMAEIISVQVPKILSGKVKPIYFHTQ
Summary of the method: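 Cells: MDA-kb2 (MMTV-luc). Stimulus: 0.5 nM R1881. Time: 16 hr, 37C, no CO2. Detection: ONE-Glo luminescence after 30 min at RT.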
% is scaled to controls: 0 for no effect and ±100 for the full control effect.

Cc1cccc(S(=O)(=O)O)c1C
inactive: Potency [1] | Potency [2] | Potency [3] | Potency [4] | Potency [5] | Potency [6] | Potency [7] | Potency [8] | Potency [9] | Potency [10] | Potency [11] | Potency [12] | Potency [13] | Potency [14]

CN(C/C=C/C#CC(C)(C)C)Cc1cccc2ccccc12
inactive: Potency [1] | Potency [2] | Potency [3] | Potency [15] | Potency [7] | Potency [8] | Potency [9] | Potency [16] | Potency [11] | Potency [12] | Potency [14] | Potency [17] | Potency [18]

CCCCN1CCCC[C@H]1C(=O)Nc1c(C)cccc1C
inactive: Potency [1] | Potency [2] | Potency [3] | Potency [4] | Potency [5] | Potency [6] | Potency [7] | Potency [8] | Potency [9] | Potency [19] | Potency [20] | Potency [10] | Potency [16] | Potency [11] | Potency [12] | Potency [14] | Potency [17] | Potency [18]

CCN(Cc1cccnc1)C(=O)c1cccc(Cl)c1[C@]1(C)C(=O)N(Cc2ccc(OC)cc2OC)c2ccc(Cl)cc21
inactive: Potency [1] | Potency [2] | Potency [3] | Potency [6] | Potency [8] | Potency [9] | Potency [19] | Potency [11] | Potency [12] | Potency [17]
active: Potency [4] 20.4 µM | Potency [5] 20.4 µM | Potency [10] 64.1 µM

C=CC(=O)OCCn1c(=O)n(CCOC(=O)C=C)c(=O)n(CCOC(=O)C=C)c1=O
active: Potency [2] 43.6 µM | Potency [4] 11 µM | Potency [9] 48.6 µM | Potency [13] 10.9 µM | Potency [14] 21.7 µM | Potency [18] 5.45 µM
inactive: Potency [1] | Potency [3] | Potency [5] | Potency [6] | Potency [7] | Potency [8] | Potency [11] | Potency [17]

CN(C)c1ccc(C2(c3ccc(N(C)C)cc3)OC(=O)c3cc(N(C)C)ccc32)cc1
inactive: Potency [1] | Potency [2] | Potency [3] | Potency [4] | Potency [5] | Potency [7] | Potency [8] | Potency [9] | Potency [19] | Potency [10] | Potency [11] | Potency [12] | Potency [13] | Potency [14] | Potency [17]

Cc1ccc(-n2nc(C(C)(C)C)cc2NC(=O)Nc2ccc(OCCN3CCOCC3)c3ccccc23)cc1
inactive: Potency [1] | Potency [2] | Potency [3] | Potency [15] | Potency [7] | Potency [8] | Potency [9] | Potency [10] | Potency [16] | Potency [11] | Potency [12] | Potency [14] | Potency [17] | Potency [18]

O=C(OC[C@H]1O[C@@H](OC(=O)c2cc(O)c(O)c(OC(=O)c3cc(O)c(O)c(O)c3)c2)[C@H](OC(=O)c2cc(O)c(O)c(OC(=O)c3cc(O)c(O)c(O)c3)c2)[C@@H](OC(=O)c2cc(O)c(O)c(OC(=O)c3cc(O)c(O)c(O)c3)c2)[C@@H]1OC(=O)c1cc(O)c(O)c(OC(=O)c2cc(O)c(O)c(O)c2)c1)c1cc(O)c(O)c(OC(=O)c2cc(O)c(O)c(O)c2)c1
active: Potency [13] 11.7 µM | Potency [14] 6.57 µM
inactive: cytotoxicity [1] -19.7% [at 15.8 µM] | cytotoxicity increase [2] -61.4% [at 15.8 µM] | cytotoxicity increase [3] -34.5% [at 15.8 µM] | activity change, negative = cytotoxicity [4] -14.1% [at 15.8 µM] | activity change, negative = cytotoxicity [5] -15.8% [at 15.8 µM] | activity change [6] -38.7% [at 15.8 µM, hits give high values] | activity change, negative = cytotoxicity [7] -17.5% [at 15.8 µM] | cytotoxicity increase [8] -46.2% [at 15.8 µM] | Potency [16] | activity change, negative = inhibition [11] 4.81% [at 19 µM] | activity change, negative = cytotoxicity [12] -4.93% [at 19 µM] | activity change [17] -2.95% [at 18.9 µM, hits give high values]

CCN(CCC#N)c1ccc(N=Nc2c(Cl)cc([N+](=O)[O-])cc2Cl)cc1
inactive: Potency [1] | Potency [2] | Potency [3] | Potency [4] | Potency [5] | Potency [6] | Potency [7] | Potency [8] | Potency [10] | Potency [11] | Potency [12] | Potency [18]

NNC(=O)c1cccc(C(=O)NN)c1
inactive: Potency [1] | Potency [2] | Potency [3] | Potency [4] | Potency [5] | Potency [6] | Potency [7] | Potency [8] | Potency [9] | Potency [20] | Potency [10] | Potency [11] | Potency [13] | Potency [14] | Potency [17] | Potency [18]
